{
  "source": "ChEMBL document CHEMBL4888484",
  "about": "“Replenishing the malaria drug discovery pipeline: Screening and hit evaluation of the MMV Hit Generation Library 1 (HGL1) against asexual blood stage Plasmodium falciparum ,using a nano luciferase reporter read-out” (2022)",
  "note": "Among all 150,000 compounds or so, about 540 (0.36%) showed an effect of 50% or more. The list comes from a sample in which strong results are over-represented; it also holds similar structures and randomly drawn compounds.",
  "data": [
    {"tested_on": "Plasmodium falciparum", "assay": "Primary screen in NF54 nanoGlo assay, in single point, at 2uM, 72h; a lower Z score goes with more inhibition", "type": "functional, Erythrocyte", "conditions": "timepoint 72 hour", "units": {"% Inhibition": "%"}, "values": [
      {"smiles": "Cc1ccc(S(=O)(=O)N(CC(=O)N[C@@H]2C[C@H]3CC[C@@H]2C3)c2cccc(Br)c2)cc1", "% Inhibition": -15, "Z score": 2.16},
      {"smiles": "Nc1nc(N2CCN(c3ccc(F)c(Cl)c3)CC2)cc([C@H]2C[C@@H](N)C2)n1", "% Inhibition": 49, "Z score": -3.16},
      {"smiles": "Cc1cccc(CN(CC2CCN(C3Cc4ccccc4C3)CC2)C[C@H]2CCCO2)n1", "% Inhibition": -1, "Z score": 0.18},
      {"smiles": "CCOc1cc(-c2cc(-c3ccccc3O)nc3ccc4ccccc4c23)cc(Br)c1O", "% Inhibition": 82, "Z score": -8.45},
      {"smiles": "CN1CCC(Oc2cc(NC(=O)c3cscn3)ccn2)CC1", "% Inhibition": -16, "Z score": 1.85},
      {"smiles": "O=C1C2CCCCN2C(=O)N1CC(O)COc1ccc(F)cc1", "note": "(stereo not drawn)", "% Inhibition": -5, "Z score": 0.77},
      {"smiles": "O=C(COc1ccc(Cl)cc1)N1CC[C@H](Oc2ccc3ccccc3n2)C1", "% Inhibition": -18, "Z score": 3.35},
      {"smiles": "O=C(NCCn1ccnc1)c1[nH]nc(C2CC2)c1Cl", "% Inhibition": -9, "Z score": 1.61},
      {"smiles": "Cc1cc(NC(=O)COc2ccccc2)nn1-c1ccc(Cl)cc1", "% Inhibition": -3, "Z score": 0.32},
      {"smiles": "COCCN(Cc1cc2ccc(Cl)cc2nc1N1CCC[C@H](CO)C1)C(=O)c1sccc1C", "% Inhibition": 2, "Z score": -0.41},
      {"smiles": "COc1ccc(-c2csc(-c3nc(-c4cccc(Cl)c4)cs3)n2)cc1", "% Inhibition": -13, "Z score": 1.47},
      {"smiles": "CCOc1ccc([C@@]2(O)CN3CCCCCC3=[N+]2c2ccc(C)cc2)cc1", "% Inhibition": 1, "Z score": -0.19},
      {"smiles": "COc1ccc(Cc2n[nH]c3c2CN(Cc2nccs2)CC3)cc1OC", "% Inhibition": 6, "Z score": -0.85},
      {"smiles": "Cc1nnc([C@@]23COC[C@@H]2CN(C(=O)c2cccc4[nH]ccc24)C3)o1", "% Inhibition": -10, "Z score": 1.33},
      {"smiles": "Cc1ccc(N2C(=O)c3ccccc3[C@@H]2c2c[nH]c3ccccc23)cc1", "% Inhibition": 63, "Z score": -5.25},
      {"smiles": "CN1CCC(N(C)CC(NCC2CCC=CO2)c2ccccc2)CC1", "note": "(stereo not drawn)", "% Inhibition": -4, "Z score": 0.49},
      {"smiles": "CC(C)Nc1nc2nonc2n2cnnc12", "% Inhibition": 77, "Z score": -8.71},
      {"smiles": "COc1cc(OC)cc(C(=O)Nc2ccc3nc(N4CCC(C)CC4)cc(C)c3c2)c1", "% Inhibition": 58, "Z score": -3.66},
      {"smiles": "Cn1c(=O)c2c(-c3ccc(Br)cc3)n(-c3ccccn3)cc2n(C)c1=O", "% Inhibition": -5, "Z score": 0.83},
      {"smiles": "COCCN1C(=O)c2ccc(C(=O)NCc3ccncc3)cc2C1=O", "% Inhibition": -3, "Z score": 0.39},
      {"smiles": "CC1(C)OCc2cc(CNc3ccc4oc(=O)[nH]c4c3)ccc2O1", "% Inhibition": 96, "Z score": -13.84},
      {"smiles": "CC(C)(C(=O)N[C@H]1CCN(Cc2cccnc2)C[C@@H]1O)N1CCOCC1", "% Inhibition": -3, "Z score": 0.41},
      {"smiles": "OCCN(CCO)c1ccc(C(c2ccccc2Cl)c2ccc(N(CCO)CCO)cc2Cl)c(Cl)c1", "% Inhibition": -9, "Z score": 1.44},
      {"smiles": "Cc1cccc(S(=O)(=O)Nc2ccc3nc(NC(=O)c4ccccc4)sc3c2)c1", "% Inhibition": 37, "Z score": -0.65},
      {"smiles": "COc1ccc2[nH]c3c(c2c1)CC(C(=O)O)NC3c1ccc(OC)c(CN2CCN(c3ccccc3F)CC2)c1", "note": "(stereo not drawn)", "% Inhibition": 74, "Z score": -11.3},
      {"smiles": "C[C@@H](NCCCn1ccnc1)c1ccc(Cl)cc1", "% Inhibition": -4, "Z score": 0.5},
      {"smiles": "CCOc1cccc2[nH]cc(CC(=O)N[C@H](c3nccn3C)C3CC3)c12", "% Inhibition": 7, "Z score": -0.9},
      {"smiles": "O=C(N[C@H]1CCN(c2cnccn2)C[C@@H]1O)c1ccc2c(c1)OCO2", "% Inhibition": 0, "Z score": 0.01},
      {"smiles": "CN1CC[C@H](N(C)C(=O)c2ccc(-c3ccc4c(=O)[nH]ccc4c3)cc2)C1", "% Inhibition": -4, "Z score": 0.47},
      {"smiles": "O=c1[nH]c2ccc(NCc3cc(Cl)ccc3OCc3ccccc3F)cc2[nH]1", "% Inhibition": 2, "Z score": -0.36},
      {"smiles": "OCc1cc(CN[C@H]2CCCNc3ccccc32)ccc1F", "% Inhibition": 4, "Z score": -0.52},
      {"smiles": "O=C(N[C@H]1CCc2[nH]c3ccc(Br)cc3c2C1)c1ccc(Cl)c(Cl)c1", "% Inhibition": -9, "Z score": 1.26},
      {"smiles": "Cn1nnc(C(=O)N2CCC(c3ccccc3)(N3CCCC3)CC2)n1", "% Inhibition": 7, "Z score": -1.29},
      {"smiles": "Cc1ccc(F)c(NS(=O)(=O)c2cc(-c3ccn[nH]3)oc2C)c1", "% Inhibition": 2, "Z score": -0.25},
      {"smiles": "CC(C)Cc1cnc(NC(=O)N[C@@]2(C)CCOC2)s1", "% Inhibition": 8, "Z score": -1.23},
      {"smiles": "Cc1ccc(S(=O)(=O)N2CCO[C@@H](COc3ccccc3)C2)c(C)c1NS(C)(=O)=O", "% Inhibition": 0, "Z score": 0.05},
      {"smiles": "NC(=O)NCCC[C@@H]1NC(=O)[C@H](Cc2ccccc2)NC1=O", "% Inhibition": -12, "Z score": 1.78},
      {"smiles": "COc1ccc(C[C@@H]2C3=C(CCCC3)CCN2C(=O)c2cc(C)on2)cc1", "% Inhibition": -5, "Z score": 0.97},
      {"smiles": "O=C1CCCN1Cc1ncnn1Cc1ccc2c(c1)OCO2", "% Inhibition": -4, "Z score": 0.57},
      {"smiles": "CN(C)CCNS(=O)(=O)c1c[nH]c2c(Br)cccc12", "% Inhibition": 31, "Z score": -3.96},
      {"smiles": "N[C@H]1COc2ccc(Br)cc2C1=O", "% Inhibition": 73, "Z score": 0.56},
      {"smiles": "Cc1ccc(S(=O)(=O)Nc2cc3nc4ccccc4nc3n2CCc2ccccc2)cc1", "% Inhibition": 100, "Z score": -10.64},
      {"smiles": "Cc1nnc(OC2Cc3ccccc3C2)s1", "% Inhibition": -7, "Z score": 1.07},
      {"smiles": "COc1cccc(C2c3[nH]c4ccccc4c3C[C@H]3C(=O)N(C4CCN(Cc5ccccc5)CC4)CC(=O)N23)c1", "note": "(stereo partly drawn)", "% Inhibition": 15, "Z score": -1.95},
      {"smiles": "O=C(CCc1ccccc1)N[C@H]1CC[C@H](Oc2ncc(F)cn2)CC1", "% Inhibition": -10, "Z score": 1.77},
      {"smiles": "CN(CCCn1ccnc1)C(=O)c1ccnc(N(C)C)c1", "% Inhibition": -12, "Z score": 1.13},
      {"smiles": "C=C1C2CCC3(C4C[C@@H]5[C@@]6(C)CCC[C@]5(C3[C@H]2O)[C@@H]4N(CC)C6)[C@@H]1O", "note": "(stereo partly drawn)", "% Inhibition": 31, "Z score": -3.48},
      {"smiles": "O=C(Cn1nc(-n2cccn2)ccc1=O)NCc1ccco1", "% Inhibition": -7, "Z score": 1.27},
      {"smiles": "C[C@@H]1CN(c2nc(C(F)F)nc3ccc(F)cc23)C[C@H](C)N1", "% Inhibition": -4, "Z score": 0.64},
      {"smiles": "Fc1cnc(OC2Cc3ccccc3C2)nc1", "% Inhibition": 60, "Z score": -5.26},
      {"smiles": "CCN(CC)CCN(CC)C(=O)c1cccc(-c2ccc(C)nc2N)c1", "% Inhibition": -7, "Z score": 0.71},
      {"smiles": "O=C(c1ccncc1F)N1CCCC[C@@H]1CCc1ccccn1", "% Inhibition": -23, "Z score": 2.29},
      {"smiles": "O=C(NCCc1cn2c(n1)CCCC2)c1cccnc1", "% Inhibition": -1, "Z score": 0.23},
      {"smiles": "CO[C@@]12CC[C@@H](OCC3CC3)C[C@@H]1N(C(=O)c1csc(C(C)C)n1)CC2", "% Inhibition": -2, "Z score": 0.34},
      {"smiles": "c1cc(N2CC[C@]3(CCOC3)C2)c2sccc2n1", "% Inhibition": -10, "Z score": 1.52},
      {"smiles": "CC1=C(c2ccc(Cl)cc2)S(=O)(=O)N=C1N1CCC(C(=O)NCCN(C)C)CC1", "% Inhibition": -18, "Z score": 1.96},
      {"smiles": "Cc1ccc2[nH]c(-c3cc4n(n3)CCN(C(=O)N3CCN(C)CC3)C4)nc2c1", "% Inhibition": -6, "Z score": 0.7},
      {"smiles": "COc1ccc(Cl)cc1-c1cc(C(=O)N2CCOCC2)ccn1", "% Inhibition": 3, "Z score": -0.54},
      {"smiles": "CN(C)CC(O)COc1ccc(S(=O)(=O)c2ccc(OCC(O)CN(C)C)c(Cl)c2)cc1Cl", "note": "(stereo not drawn)", "% Inhibition": 54, "Z score": -6.62},
      {"smiles": "CC1CN(C(=O)c2cc(F)cc3c(=O)c4cc(F)ccc4[nH]c23)CC(C)O1", "note": "(stereo not drawn)", "% Inhibition": -10, "Z score": 1.65},
      {"smiles": "CCn1cc(-c2n[nH]cc2C(=O)N2CCN(CC(C)C)C(=O)C2)cn1", "% Inhibition": 3, "Z score": -0.32},
      {"smiles": "CC[C@@H](c1nc(-c2ccc(-n3nc(C)cc3N)cc2)no1)n1cccn1", "% Inhibition": -2, "Z score": 0.32},
      {"smiles": "O=S(=O)(c1cccc(Cl)c1)N1CCc2nc(N3CCCCC3)nc(Oc3ccccc3)c2C1", "% Inhibition": 53, "Z score": -13.31},
      {"smiles": "O=C(O)CCC(=O)NC1=NN2C(=NC(c3ccccc3)=C[C@H]2c2ccc(Cl)cc2)N1", "% Inhibition": -39, "Z score": 4.56},
      {"smiles": "O=C(c1n[nH]c2c1CCc1ccccc1-2)N1CCCCCC1", "% Inhibition": -15, "Z score": 1.3},
      {"smiles": "CC[C@H](C)[C@@H](CN(C)C)NC(=O)CCc1ccncc1", "% Inhibition": 20, "Z score": -2.58},
      {"smiles": "COc1ccc2c(c1)OC13CCN(C)CC1C2C(C(=O)c1ccccc1OC)C(=O)N3", "note": "(stereo not drawn)", "% Inhibition": 58, "Z score": -6.85},
      {"smiles": "Cc1cc(C(=O)N2CCc3cc4ccc3[C@@H]2c2cccc(c2)OCCCNC(=O)c2cc(ccc2O)O4)n(C)n1", "% Inhibition": -11, "Z score": 1.41},
      {"smiles": "O=C(N[C@@H](Cn1nccn1)c1ccccc1)c1cc(Br)ccc1Cl", "% Inhibition": 57, "Z score": -6.89},
      {"smiles": "O=C(N[C@H]1C[C@@H]2C[C@H]1N(C(=O)c1ccccc1C(F)(F)F)C2)c1cccnc1", "% Inhibition": 35, "Z score": -3.96},
      {"smiles": "CC(C1CC1)n1cc(NC(=O)N2CCC(C(F)(F)F)C2(C)C)cn1", "note": "(stereo not drawn)", "% Inhibition": -10, "Z score": 1.23},
      {"smiles": "Cc1ccc(C(=O)N2CCCC[C@H]2c2nnc(-c3ccncc3)[nH]2)cn1", "% Inhibition": -12, "Z score": 2.36},
      {"smiles": "Brc1ccc(-c2nc(Cn3ccnn3)co2)cc1", "% Inhibition": -11, "Z score": 1.68},
      {"smiles": "CCN(CC)S(=O)(=O)c1ccc(F)c(C(=O)OCCNC(C)=O)c1", "% Inhibition": -10, "Z score": 0.84},
      {"smiles": "CC(=O)NCCn1ccnc1-c1ccc(F)c(F)c1F", "% Inhibition": -9, "Z score": 1.18},
      {"smiles": "COc1cc2ncc3c(-c4ccccc4)n[nH]c3c2cc1OC", "% Inhibition": 9, "Z score": -0.99},
      {"smiles": "CC(C)C(=O)N1CCc2ccc(OCc3nc(C(=O)N(C)Cc4ccccc4)cs3)cc2[C@@H]1c1ccccc1", "% Inhibition": 1, "Z score": -0.07},
      {"smiles": "Cc1c(-c2nn(-c3ccccc3)c(-c3cnn(C)c3C)c2Cl)cnn1C", "% Inhibition": 39, "Z score": -4.45},
      {"smiles": "O=C(Nc1cc(-c2onc3c2CCCC3)cc(C(F)(F)F)c1)c1cncc(Br)c1", "% Inhibition": 96, "Z score": -8.79}
    ]}
  ]
}
